Each structure is given as a SMILES string. Activity calls are given as the source filed them.

The source of these data is PubChem BioAssay.

Assay [1] can be described thus: small molecules captured by biotinylated probe aFSTL3 – biochemical, small-molecule microarray, fluorescence 635/667, stem cell growth factor project, primary screen (AID 1064).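 Further: measures binding of the biotinylated anti-FSTL3 antibody to printed compounds.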 To be noted: higher = more signal.
A short description of assay [2]: binders from COS7 lysate, DM2A8 probe, primary screen, torsin A project, cell lysate, small-molecule microarray, fluorescence 635/667 (AID 1065). As to conditions: higher = more signal, COS7 lysate expressing mutant human TOR1A.
Assay [3] in a line: small molecules captured by biotinylated probe aFGF2 – biochemical, small-molecule microarray, fluorescence 635/667, stem cell growth factor project, primary screen (AID 1067).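 Further: measures binding of biotinylated aFGF2 protein to printed compounds on slides; z-score merges feature fluorescence and signal-to-noise across triplicate slides.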 As to conditions: higher = more signal.
Assay [4] is described as follows: small molecules captured by biotinylated probe aFGF10 – biochemical, small-molecule microarray, fluorescence 635/667, stem cell growth factor project, primary screen (AID 1071).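 Further: score merges 667 nm spot intensity and signal to noise from triplicate slides.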 To be noted: higher = more signal.
Assay [5] concerns the target Neurogenic locus notch homolog protein 2 (Homo sapiens) (UniProt Q04721). The experiment in a line: small molecules binding Notch2 protein – biochemical, small-molecule microarray, 635 nm fluorescence, stem cell growth factors, primary screen (AID 1073). To be noted: higher = more signal.
The target of assay [6] is Pro-neuregulin-1, membrane-bound isoform (Homo sapiens) (UniProt Q02297). The assay can be described thus: small molecules binding neuregulin-1 protein – biochemical, small-molecule microarray, fluorescence 635/667, psychiatric disease protein project, primary screen (AID 1075).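 Further: score combines 667 nm spot fluorescence with signal to noise.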 To be noted: NRG1 binding, 635 nm fluorescence, higher = more signal.
Pro-neuregulin-1, membrane-bound isoform (Homo sapiens), sequence (Q02297 whole entry, looked up, the tested form may be a part, canonical isoform): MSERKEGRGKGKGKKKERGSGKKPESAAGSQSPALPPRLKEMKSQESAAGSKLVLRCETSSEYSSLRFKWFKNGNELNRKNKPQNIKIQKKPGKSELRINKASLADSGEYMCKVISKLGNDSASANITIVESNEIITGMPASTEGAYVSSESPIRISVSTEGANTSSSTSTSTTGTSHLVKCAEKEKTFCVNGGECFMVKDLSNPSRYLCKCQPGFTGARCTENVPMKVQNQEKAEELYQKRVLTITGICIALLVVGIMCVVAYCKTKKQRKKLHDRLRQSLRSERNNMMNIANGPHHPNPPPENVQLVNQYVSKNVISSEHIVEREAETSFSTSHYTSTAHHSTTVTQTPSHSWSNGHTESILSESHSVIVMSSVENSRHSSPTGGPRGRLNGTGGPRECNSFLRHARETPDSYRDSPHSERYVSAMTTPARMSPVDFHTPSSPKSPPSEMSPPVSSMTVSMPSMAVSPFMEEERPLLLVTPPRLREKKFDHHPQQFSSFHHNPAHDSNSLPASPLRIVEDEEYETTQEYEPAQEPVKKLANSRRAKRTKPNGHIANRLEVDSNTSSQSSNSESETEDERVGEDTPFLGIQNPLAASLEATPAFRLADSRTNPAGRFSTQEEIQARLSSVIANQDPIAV
Assay [7] concerns Neuregulin-1 EGF-like domain. The experiment in a line: small molecules binding NRG1 EGF domain – biochemical, small-molecule microarray, 635 nm fluorescence, primary screen (AID 1081).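 Further: binding of the protein to compounds printed on small-molecule microarray slides.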 As to conditions: higher = more signal.
Assay [8] in a line: FRG1 expression reporter modulators in myotubes – cell-based, C2C12 myotubes, firefly/Renilla luciferase, luminescence, FRG1 inhibition for FSHD, primary screen (AID 1084). As to conditions: FRG1 promoter luciferase, higher = more signal, called active from +8 up or from −8 down.
A short description of assay [9]: small molecules captured by biotinylated probe aFST – biochemical, small-molecule microarray, fluorescence 635/667, stem cell growth factor project, primary screen (AID 1086).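 Further: score merges 667 nm fluorescence with signal-to-noise of each printed compound spot.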 As to conditions: higher = more signal.
A short description of assay [10]: binders of probe aHhip on microarray, primary screen, stem cell growth factor project, biochemical, small-molecule microarray, fluorescence 635/667 (AID 1087).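 Further: score merges spot fluorescence at 667nm with spot signal to noise ratio.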 To be noted: higher = more signal.
Assay [11] relates to PRMT1 (protein arginine N-methyltransferase 1). The experiment in a line: small molecules binding arginine methyltransferase PRMT1 – biochemical, small-molecule microarray, 635 nm fluorescence, primary screen (AID 1088).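 Further: binding of Prmt1 protein to compounds spotted on small-molecule microarray slides.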 As to conditions: higher = more signal.
A short description of assay [12]: growth effects on S. cerevisiae YJM789 – YJM789 clinical isolate, OD600, 24 h, basal, primary screen (AID 1089).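 Further: growth of clinical yeast isolate S. cerevisiae YJM 789 seeded 1000 cells per well; test concentration not given here.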 As to conditions: higher = more signal, called active from +8 up or from −8 down.
The nature of assay [13]: S. pombe growth modifiers, basal conditions – strain 972, OD600, 24 h, no modulator, primary screen (AID 1090).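 Further: basal condition with compound alone and no growth modifier present; test concentration not given here.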 As to conditions: S. pombe 972 growth, higher = more signal, called active from +8 up or from −8 down.
Assay [14] can be described thus: budding yeast growth modifiers under rapamycin – strain BY4716, OD600, 96 h, primary screen (AID 1091). Further: test concentration not given here. To be noted: S. cerevisiae BY4716 + rapamycin, higher = more signal, called active from +8 up or from −8 down.
The target of assay [15] is Torsin-1A-interacting protein 2 (Homo sapiens) (UniProt Q8NFQ8). The assay can be described thus: small molecules binding lysate-expressed LULL1 – cell lysate, human LULL1 lysate, 635/667 nm fluorescence, primary screen (AID 1092).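 Further: probe is lysate of COS7 cells overexpressing human LULL1; score merges per-feature 667 nm fluorescence with signal-to-noise.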 To be noted: small-molecule microarray, hLULL1 lysate binding, 635 nm fluorescence; higher = more signal.
Torsin-1A-interacting protein 2 (Homo sapiens), sequence (Q8NFQ8 whole entry, looked up): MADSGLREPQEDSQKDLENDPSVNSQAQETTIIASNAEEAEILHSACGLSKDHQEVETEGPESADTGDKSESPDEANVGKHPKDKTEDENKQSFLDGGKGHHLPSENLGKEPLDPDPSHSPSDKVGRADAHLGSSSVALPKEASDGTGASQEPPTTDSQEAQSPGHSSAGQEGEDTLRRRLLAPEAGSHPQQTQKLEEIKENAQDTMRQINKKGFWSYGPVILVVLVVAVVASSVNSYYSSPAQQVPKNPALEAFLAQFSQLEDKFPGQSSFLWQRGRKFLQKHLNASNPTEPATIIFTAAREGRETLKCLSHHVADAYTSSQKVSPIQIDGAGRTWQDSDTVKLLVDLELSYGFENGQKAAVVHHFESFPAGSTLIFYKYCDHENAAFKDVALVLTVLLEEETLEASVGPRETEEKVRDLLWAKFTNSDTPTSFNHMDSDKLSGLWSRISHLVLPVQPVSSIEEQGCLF
Assay [16] is described as follows: optical density change of DRC41 E. coli – strain DRC41, OD650, 24 h, E. coli filamentation project, primary screen (AID 1093).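 Further: MC1000 strain lacking acrAB efflux and sulA so SOS filamentation is blocked; test concentration not given here.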 As to conditions: E. coli DRC41 growth, higher = more signal, called active from +8 up or from −8 down.
The nature of assay [17]: probe aLefty2 binding to arrayed compounds – biochemical, biotinylated probe, 635/667 nm fluorescence, primary screen (AID 1094).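 Further: score merges spot fluorescence near 667 nm with spot signal-to-noise ratio.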 To be noted: small-molecule microarray, higher = more signal.
Assay [18] relates to Noggin (protein binding on small-molecule microarray). The experiment in a line: small molecules binding Noggin protein – biochemical, 635/667 nm fluorescence, primary screen (AID 1095).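 Further: score merges 667 nm feature fluorescence with signal to noise over triplicate slides.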 As to conditions: 635 nm fluorescence, higher = more signal.
For assay [19], the target named is Neurogenic locus notch homolog protein 3 (Homo sapiens) (UniProt Q9UM47). The assay can be described thus: small molecules binding NOTCH3 protein – biochemical, 635/667 nm fluorescence, primary screen (AID 1096). As to conditions: small-molecule microarray, 635 nm fluorescence, higher = more signal.
Neurogenic locus notch homolog protein 3 (Homo sapiens), sequence (Q9UM47 whole entry, looked up): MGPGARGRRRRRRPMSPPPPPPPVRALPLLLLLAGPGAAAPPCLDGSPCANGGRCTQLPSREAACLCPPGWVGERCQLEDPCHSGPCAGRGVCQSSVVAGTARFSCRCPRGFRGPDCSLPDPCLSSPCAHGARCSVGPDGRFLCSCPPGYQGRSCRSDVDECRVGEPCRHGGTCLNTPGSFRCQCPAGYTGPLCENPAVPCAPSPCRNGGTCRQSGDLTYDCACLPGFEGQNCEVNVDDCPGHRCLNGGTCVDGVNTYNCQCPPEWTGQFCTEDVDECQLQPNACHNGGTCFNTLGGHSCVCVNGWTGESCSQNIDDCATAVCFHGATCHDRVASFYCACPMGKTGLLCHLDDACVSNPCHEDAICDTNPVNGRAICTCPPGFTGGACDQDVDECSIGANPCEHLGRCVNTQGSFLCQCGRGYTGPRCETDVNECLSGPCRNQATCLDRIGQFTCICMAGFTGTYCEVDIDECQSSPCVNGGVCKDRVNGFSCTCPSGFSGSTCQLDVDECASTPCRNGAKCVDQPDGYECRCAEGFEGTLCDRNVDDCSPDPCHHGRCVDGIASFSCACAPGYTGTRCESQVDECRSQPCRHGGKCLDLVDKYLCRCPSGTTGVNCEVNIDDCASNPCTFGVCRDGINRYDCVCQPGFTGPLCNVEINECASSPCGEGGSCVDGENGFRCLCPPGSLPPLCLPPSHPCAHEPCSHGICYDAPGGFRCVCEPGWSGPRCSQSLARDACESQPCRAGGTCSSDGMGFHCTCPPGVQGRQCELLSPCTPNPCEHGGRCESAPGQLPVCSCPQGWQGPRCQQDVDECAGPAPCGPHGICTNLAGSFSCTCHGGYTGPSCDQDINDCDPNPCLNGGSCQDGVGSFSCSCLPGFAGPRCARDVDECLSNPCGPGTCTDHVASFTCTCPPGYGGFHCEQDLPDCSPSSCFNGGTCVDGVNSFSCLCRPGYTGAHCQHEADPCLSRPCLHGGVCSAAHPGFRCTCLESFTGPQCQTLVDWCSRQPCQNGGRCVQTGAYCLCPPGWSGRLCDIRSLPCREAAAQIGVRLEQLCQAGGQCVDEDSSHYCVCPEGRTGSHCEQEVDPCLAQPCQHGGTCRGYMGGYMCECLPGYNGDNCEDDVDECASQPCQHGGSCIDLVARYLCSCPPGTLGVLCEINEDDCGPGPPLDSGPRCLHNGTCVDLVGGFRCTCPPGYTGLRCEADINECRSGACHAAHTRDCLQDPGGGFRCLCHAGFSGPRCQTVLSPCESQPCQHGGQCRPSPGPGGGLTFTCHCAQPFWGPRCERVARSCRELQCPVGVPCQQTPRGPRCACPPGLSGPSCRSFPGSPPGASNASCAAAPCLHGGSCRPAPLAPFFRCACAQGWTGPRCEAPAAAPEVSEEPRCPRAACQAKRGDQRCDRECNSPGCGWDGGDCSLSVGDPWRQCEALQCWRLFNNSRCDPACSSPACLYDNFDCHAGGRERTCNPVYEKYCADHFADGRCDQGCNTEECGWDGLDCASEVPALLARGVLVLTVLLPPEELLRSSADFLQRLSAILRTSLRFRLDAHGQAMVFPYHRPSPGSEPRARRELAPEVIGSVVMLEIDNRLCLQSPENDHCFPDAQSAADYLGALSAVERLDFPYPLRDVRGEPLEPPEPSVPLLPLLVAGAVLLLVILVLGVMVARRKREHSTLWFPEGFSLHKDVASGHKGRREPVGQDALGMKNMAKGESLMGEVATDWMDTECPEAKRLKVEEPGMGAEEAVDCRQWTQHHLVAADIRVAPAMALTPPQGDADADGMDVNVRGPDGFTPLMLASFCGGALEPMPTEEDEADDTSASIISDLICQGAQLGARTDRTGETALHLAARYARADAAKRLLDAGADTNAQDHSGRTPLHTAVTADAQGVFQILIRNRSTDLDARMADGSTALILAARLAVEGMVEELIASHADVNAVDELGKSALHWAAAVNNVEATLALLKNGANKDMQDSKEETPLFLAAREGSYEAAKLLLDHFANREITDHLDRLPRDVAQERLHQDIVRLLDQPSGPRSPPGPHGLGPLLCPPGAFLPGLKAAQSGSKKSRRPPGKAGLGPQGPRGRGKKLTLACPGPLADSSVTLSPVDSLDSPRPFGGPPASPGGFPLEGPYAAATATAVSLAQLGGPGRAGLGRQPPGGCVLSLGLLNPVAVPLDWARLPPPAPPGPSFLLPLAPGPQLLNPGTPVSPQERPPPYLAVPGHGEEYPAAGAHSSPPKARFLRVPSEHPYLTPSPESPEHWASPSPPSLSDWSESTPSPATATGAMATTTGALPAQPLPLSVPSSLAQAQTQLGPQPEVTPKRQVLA
Assay [20] in a line: probe aEGFR binding to arrayed compounds – biochemical, biotinylated probe, 635/667 nm fluorescence, primary screen (AID 1097).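 Further: probe is a biotinylated anti-EGFR antibody binding compounds printed on slides; score combines fluorescence near 667 nm and signal to noise of each spot.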 To be noted: small-molecule microarray, higher = more signal.

As to `CCCCN1CC=CC23O[C@@H]4/C=C\CCC(C)OC(=O)C4[C@H]2C(=O)N(C(CO)C(C)C)[C@@H]3C1=O` (stereo not given in full), the composite z-score was -0.513 in assay [1]; 0.642 in assay [2]; -0.0976 in assay [3]; 0.291 in assay [4]; -0.358 in [5]; 0.362 in [6]. Also, the composite z-score in assay [7] was 1.45; in assay [9] it was -0.19; in assay [10] it was -0.201; in [11] it was 0.738; in assay [15], 2.77; in [17], -0.166. For the same molecule, the composite z-score in assay [18] was 0.21; in assay [19] it was 0.395; in assay [20] it was -0.123. Further, the z-score in [8] was -0.095 (inactive); in assay [12] it was -0.824 (inactive); in assay [13], -0.753 (inactive); in [14], -0.528 (inactive); in assay [16] it was -0.318 (inactive).
With `COc1cc(OC)c(C(O)C2C=CC3C(=O)N(c4ccccc4)C(=O)C3N2Nc2ccccc2)cc1Br` (stereo not given), the composite z-score in assay [1] is 0.0555; in [2], -0.01; in assay [3], 0.0393; in assay [4], 0.208; in assay [5], 0.878; in assay [6] it was 1.66. Moreover, the composite z-score in assay [7] was determined as 0.936; in [9], 0.558; in assay [10] it was 0.0139; in [11], 1.2; in assay [15], 2.53; in [17], 0.167. Also, the composite z-score in assay [18] is 0.0401; in [19] it was 0.862; in [20], -0.0828. Besides, the z-score is 0.203 (inactive) in assay [8]; -0.465 (inactive) in [12]; 1.09 (inactive) in [13]; 0.326 (inactive) in assay [14]; -0.604 (inactive) in assay [16].
For the molecule `COCCOC(=O)N1C(=O)[C@@]2(c3cc(C#CC4=CCCCC4)ccc31)[C@H](c1ccc(O)cc1)N1[C@H](c3ccccc3)[C@H](c3ccccc3)OC(=O)[C@H]1[C@@H]2C(=O)N1CCN(c2ncccn2)CC1`, the composite z-score in assay [1] is 0.875; in assay [2], -0.0653; in [3], -0.141; in assay [4] it was -0.164; in assay [5], -1.58; in [6], 0.576. For the same molecule, the composite z-score was -0.0176 in assay [7]; -0.841 in assay [9]; -0.277 in [10]; 0.234 in assay [11]; -0.142 in assay [15]; -0.192 in assay [17]. For the same molecule, the composite z-score in [18] is -1.1; in assay [19], -0.756; in assay [20], -0.348. In addition, the z-score was 0.214 (inactive) in assay [8]; 0.358 (inactive) in assay [12]; 0.371 (inactive) in assay [13]; 0.58 (inactive) in assay [14]; -0.737 (inactive) in [16].
`CCOC(=O)C1CCCCN1` (stereo not given): the composite z-score in assay [1] was determined as 0.267; in [2], 0.0953; in [3], 0.119; in assay [4], 0.989; in assay [5], 0.931; in assay [6], 0.153. The composite z-score came out at 0.765 in assay [7]; 0.74 in assay [9]; 1.96 in assay [10]; 1.08 in [11]; 1.16 in [15]; 0.697 in assay [17]. Moreover, the values for the composite z-score in assay [18], in assay [19] and in [20] were 0.458, 0.738 and 0.641, respectively. For the same molecule, the z-score is -0.102 (inactive) in assay [8]; -0.0725 (inactive) in assay [12]; 0.438 (inactive) in assay [13]; 0.363 (inactive) in assay [14]; -0.0508 (inactive) in assay [16].
For the molecule `COCCOC(=O)N1C(=O)[C@@]2(c3cc(C#CC4=CCCCC4)ccc31)[C@H](C(=O)N1CCCCCCC1)[C@H]1C(=O)O[C@H](c3ccccc3)[C@H](c3ccccc3)N1[C@@H]2c1ccc(O)cc1`, the composite z-score was 0.804 in assay [1]; 0.0395 in [2]; -0.0226 in [3]; 0.119 in assay [4]; 0.464 in [5]; -0.215 in [6]. Further, the composite z-score in assay [7] is 1.14; in assay [9], 0.409; in assay [10], -0.31; in assay [11], 1.56; in assay [15], 2.88; in [17] it was 0.295. The composite z-score in assay [18] was 0.795; in [19] it was 0.807; in assay [20], 0.0383. Besides, the z-score is -0.472 (inactive) in [8]; -1.17 (inactive) in assay [12]; 0.509 (inactive) in [13]; 0.983 (inactive) in [14]; 1.53 (inactive) in assay [16].
